Results on 20 compounds are retold here after PubChem BioAssay (NCI).

The nature of assay [1]: NCI Yeast Anticancer Drug Screen. Data for the rad50 strain (AID 155).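 Further: 0% = growth of vehicle-only cultures of the same strain.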 The settings on record: S. cerevisiae rad50 strain growth inhibition; at 50.0 µM; hits give high values. In outline: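 Yeast carrying a defined DNA repair defect were exposed to test compounds, and growth was compared with vehicle-treated controls to give percent inhibition.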
The nature of assay [2]: NCI Yeast Anticancer Drug Screen. Data for the mec2-1 strain (AID 157). As to conditions: S. cerevisiae mec2-1 strain, at 50.0 µM, hits give high values. In outline:
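Yeast mec2-1 mutant treated with compound. Readout: growth inhibition vs vehicle controls.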

A short description of assay [3]: NCI Yeast Anticancer Drug Screen. Data for the sgs1 mgt1 strain (AID 161).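 Further: 0% = growth of cultures given vehicle only.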 As to conditions: S. cerevisiae sgs1 mgt1 strain, at 50.0 µM, hits give high values. In outline:
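Read-out: growth inhibition vs vehicle controls. Cells: mutant yeast strain deficient in DNA damage repair.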

Assay [4] can be described thus: NCI Yeast Anticancer Drug Screen. Data for the cln2 rad14 strain (AID 165).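 Further: 0% = growth equal to vehicle treated cultures.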 The settings on record: S. cerevisiae cln2 rad14 strain, at 50.0 µM, hits give high values. In short, it runs like this:
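cln2 rad14 yeast strain; compound exposure; growth inhibition read vs vehicle controls.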

Assay [5] can be described thus: NCI Yeast Anticancer Drug Screen. Data for the bub3 strain (AID 167). The settings on record: S. cerevisiae bub3 mutant strain, at 50.0 µM, hits give high values. In short, it runs like this: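 Compounds were applied to a genetically altered yeast strain carrying a cell-cycle control defect. Growth inhibition was scored against vehicle-treated controls.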
A short description of assay [6]: NCI Yeast Anticancer Drug Screen. Data for the mlh1 rad18 strain (AID 175). As to conditions: S. cerevisiae mlh1 rad18 strain growth inhibition; at 50.0 µM; hits give high values. In outline: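 Yeast w/ defined DNA-repair lesions; compound exposure; growth vs vehicle controls → % inhibition.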

Compounds without any hit were thinned out: in the full panel of roughly 79,000, 15% have a hit. A number with no mark means an inactive call. Calls of active or inactive are those of the source. No stated cut-off is given here; in the data, active means growth inhibition above about 70%; inactive means the rest.

On to `CCOC(=O)c1[nH]c2cccc3c2c1CC[C@H](NC(=O)C(F)(F)F)C3=O`, for which the growth inhibition in assay [1] is -5.1%; in assay [2], 9.3%; in assay [3], 10.8%; in assay [4], 18.2%; in assay [5], 0.95%; in assay [6], 8.3%.
On to `Cc1n[nH]c(=O)n1-n1cccc1`, for which the growth inhibition was -10.1% in assay [1]; -5.35% in assay [2]; -35.5% in assay [3]; 7.1% in assay [4]; -37.2% in assay [5]; 2.55% in assay [6].
For the compound `CCC(C)CCC(=O)C(C)C(=O)O` (stereo not given), the growth inhibition in assay [1] was 5.7%; in assay [2], 3.1%; in assay [3], 3.45%; in assay [4] it was -11.3%; in assay [5], 4.45%; in assay [6], 0.5%.
As to `CCN1CCCC(Nc2cc(C)nc(/N=C(\N)Nc3ccc(Cl)c(Cl)c3)n2)C1` (stereo not given), the growth inhibition was 97.2% (active) in assay [1]; 98% (active) in assay [2]; 98.4% (active) in assay [3]; 87.3% (active) in assay [4]; 96.1% (active) in assay [5]; 98% (active) in assay [6].
Take `O=c1[nH]c(-c2ccccc2)c([N+](=O)[O-])c(=O)[nH]1`: the growth inhibition in assay [1] was 10.7%; in assay [2] it was -6.25%; in assay [3] it was -7.65%; in assay [4], -60.2%; in assay [5], 5.95%; in assay [6], 13.6%.
Take `C=C[C+](CCCC)C(=O)[O-]`: the growth inhibition is -20.2% in assay [1]; -24.1% in assay [2]; -11.1% in assay [3]; -19.8% in assay [4]; -12.8% in assay [5]; -34.9% in assay [6].
Consider `O=c1c2cc(-c3ccccc3)sc2nc2n1N=C(c1ccccc1)CS2`, for which the growth inhibition in assay [1] is -1.35%; in assay [2], -2.7%; in assay [3] it was -12.9%; in assay [4], 21.3%; in assay [5] it was -2.85%; in assay [6], -18.6%.
Consider `Cc1ccc(SCc2ccc(Cl)cc2)nn1`, for which the growth inhibition was 4.05% in assay [1]; 0.3% in assay [2]; -1.65% in assay [3]; -13.8% in assay [4]; 26.8% in assay [5]; -5% in assay [6].
As for `Nc1nc(-c2ccc(S(=O)(=O)O)cc2)cc(=O)[nH]1`, the growth inhibition in assay [1] was -9.6%; in assay [2], -4.5%; in assay [3] it was -10.7%; in assay [4], 17.2%; in assay [5] it was -27.4%; in assay [6], 16.5%.
`BrCC(Br)c1ccc(C(Br)CBr)cc1` (stereo not given): the growth inhibition in assay [1] was 7.65%; in assay [2], -21.6%; in assay [3], 25.1%; in assay [4], 14.7%; in assay [5], 1.5%; in assay [6], 12.1%.
As for `COC(=O)c1nc2c(N)nc(-c3ccccc3)nc2nc1N`, the growth inhibition in assay [1] was 8.9%; in assay [2], -7.4%; in assay [3], 23.1%; in assay [4] it was 11.3%; in assay [5] it was -16.6%; in assay [6], -1.95%.
For the compound `COC(=O)c1ccc(C(=O)OC)c2nc3cc(C)ccc3nc12`, the growth inhibition in assay [1] was -39.1%; in assay [2], -2.3%; in assay [3], -16.2%; in assay [4], 10.1%; in assay [5], 8.65%; in assay [6], 14.4%.
For `CC(=O)N(C)c1ccc(O)cc1`, the growth inhibition is 14.6% in assay [1]; -16.1% in assay [2]; -16.1% in assay [3]; -18.6% in assay [4]; -8.9% in assay [5]; 9.2% in assay [6].
For the compound `Clc1ccc2ncccc2c1`, the growth inhibition is 29.8% in assay [1]; 18% in assay [2]; 7.7% in assay [3]; -24.1% in assay [4]; 7.95% in assay [5]; 17% in assay [6].
Consider `O=C(O)C1CC2CC(=O)C1C2` (stereo not given), for which the growth inhibition in assay [1] is 12.8%; in assay [2] it was -5.45%; in assay [3], -0.85%; in assay [4], -9.75%; in assay [5], 3.4%; in assay [6], 9%.
In the case of `CCCC(=O)Nc1cc(C(=O)N2C[C@H]3C[C@@]34C2=CC(=O)c2[nH]cc(C)c24)n(COC)c1`, the growth inhibition is 43.9% in assay [1]; 59.2% in assay [2]; 68.2% in assay [3]; 41.4% in assay [4]; 5.85% in assay [5]; 69.8% in assay [6].
Consider `Nc1nc2[nH]c(=O)cnc2c(=O)[nH]1`, for which the growth inhibition in assay [1] is -17.8%; in assay [2], -32.3%; in assay [3], -26.2%; in assay [4] it was -0.1%; in assay [5] it was -27.5%; in assay [6], -20.7%.
In the case of `Oc1ccc(-c2cc(-c3cc(-c4ccc(O)cc4)no3)on2)cc1`, the growth inhibition was -1.95% in assay [1]; -3.5% in assay [2]; -10.8% in assay [3]; -11.7% in assay [4]; -32.3% in assay [5]; -7.1% in assay [6].
Regarding `O=S(=O)(OC12CCCCC1CN1CCCCC1C2)c1ccc(Br)cc1` (stereo not given), the growth inhibition was 14.6% in assay [1]; 9.5% in assay [2]; -4.1% in assay [3]; -3.1% in assay [4]; 3.7% in assay [5]; 12.8% in assay [6].
Consider `O=C1CN(Cc2ccccc2)CCO1`, for which the growth inhibition in assay [1] is 4.95%; in assay [2], -4.3%; in assay [3], -3.55%; in assay [4] it was 0.9%; in assay [5] it was 10.5%; in assay [6], 1.4%.
